Only a sample is shown.
aSyn 5UTR act: Activators via SNCA 5'UTR binding, MLPCN. alpha-synuclein 5'UTR reporter, activators screen. activity score, % (tested at 7.5 µM), hits read low. actives 7.1% (n = 300,000). AID 1814, 2009; in the data active = activity score below about -60%
* marks the source's active call; other numbers are inactive results.

SMILES | aSyn 5UTR act
CC(C)(C)C(=O)Nc1ccc(C(=O)Nc2cccnc2)cc1 | -120*
CCOCC(=O)Nc1cc(C(=O)Nc2cc(C)cc(C)c2)ccc1Cl | -66*
O=c1c2cc(-c3ccccc3)sc2ncn1/N=C/c1ccco1 | -140*
CC1CCN(C(=O)COC(=O)c2ccccc2NC(=O)c2ccco2)CC1 | -73*
c1ccn2cc(-c3ccc4c(c3)OCCO4)nc2c1 | 98
CCOc1cccc2cc(-c3csc(NC(=O)CCC(=O)NCCN4CCCCC4C)n3)c(=O)oc12 (stereo not given) | -135*
Cc1cs/c(=N\N=C\c2cccc([N+](=O)[O-])c2)n1Cc1ccco1 | -97*
CCN(C(=O)c1ccco1)c1nc(-c2ccc(OC)cc2)cs1 | -159*
COc1ccccc1N1C(=O)S/C(=C\c2cc(C)n(C)c2C)C1=O | -128*
CCn1nc(NC(=O)C2CCCO2)c2cc3cc(C)ccc3nc21 (stereo not given) | -90*
COc1cccc(-c2ccc3c(N)c(C(=O)NC4CC4)sc3n2)c1 | -76*
Cc1c(C(=O)Nc2nc3ccccc3[nH]2)oc2c(Cl)cccc12 | -136*
O=C(CO/N=C/c1ccccc1O)N1CCc2ccccc21 | -67*
O=C(Nc1nc2ccccc2[nH]1)c1ccc(Cl)cc1 | 66
COc1ccc(/C=C/C(=O)NC2=NCCS2)cc1OC | -148*
CCN(CC)c1ccc2c(-c3ccc(S(=O)(=O)O)cc3S(=O)(=O)[O-])c3ccc(=[N+](CC)CC)cc-3oc2c1 | 80
Cc1ccc(/C=N/N2CCOCC2)s1 | -101*
CC1(C)Cc2c(sc(NC(=O)c3ccco3)c2C(=O)O)CO1 | -81*
CCOC(=O)c1ccc(CNCc2ccccc2)cc1 | -66*
Cc1nn(-c2ccc(Br)cc2)c(=O)c2ccccc12 | -113*
O=C(Nc1ccc(N2CCCCC2)c(Cl)c1)c1ccc2c(c1)OCCO2 | -132*
Cc1cc(N(CCO)CCO)ccc1N=Nc1cc(F)ccc1F | -137*
CCc1ccc(NC(=O)COc2ccc3c(c2)OCO3)cc1 | -74*
Oc1ccccc1-c1cc(-c2ccccc2)no1 | -133*
CCCCCOc1ccc(/C=C/c2c([N+](=O)[O-])c(=O)n(C)c(=O)n2C)cc1 | -175*
SMILES | aSyn 5UTR act
CC(C)CCn1c(SCc2ccc(Cl)cc2)nc2c1c(=O)[nH]c(=O)n2C | 57
CCCCC1CCC(c2nc(-c3ccccn3)no2)CC1 (stereo not given) | 97
CCOC(=O)c1sc2ccccc2c1NC(=O)c1coc2ccccc2c1=O | -74*
N#CC(=C1CCCC1)c1nc(-c2cc3ccccc3oc2=O)cs1 | -232*
COc1ccc(-c2coc3cc(OC)cc(OC)c3c2=O)cc1 | -166*
CC(=O)c1cc(C#N)c(SCc2ccccc2C#N)nc1C | -97*
O=C(Oc1ccccc1)N1CCN(c2ccccc2F)CC1 | -65*
CCc1ccc(OCC(=O)O/N=C(\N)c2cccnc2)cc1 | -83*
Cc1cc2cc(C#N)c(SCC(=O)Nc3nonc3C)nc2cc1C | -92*
Fc1ccc(CO/N=C2\CCCc3nonc32)cc1 | -91*
CC(/C=C/c1ccccc1F)=N\NC(=O)C(C)C | -78*
O=C(Nc1ccc(Br)cc1)Nc1ccccc1Cl | -129*
N/C(=N\OC(=O)c1ccco1)c1cccnc1 | -78*
COc1ccccc1Cn1c(/C=C/c2ccccc2)nc2ccccc21 | -111*
Nc1ccc2c(c1)sc1ccccc12 | -148*
Cc1cccc(-c2nnc3n2N=C(c2ccccc2)CS3)c1 | 63
O=C(Nc1ccc(Br)cc1)c1ccc2c(c1)OCO2 | -174*
Cc1ccccc1-c1nc2cc(Cl)ccc2o1 | -183*
O=C(Nc1ccc(Cc2ccncc2)cc1)C1CCC(N2C(=O)C3C4C=CC(C5CC45)C3C2=O)CC1 (stereo not given) | -62*
COc1cc(C)ccc1OCCCOc1ccccc1Cl | -207*
CC(=O)c1ccc(OCc2cc(C(=O)N(C)CCOc3ccc(C)cc3)no2)cc1 | -170*
O=C(Nc1ccc(F)cc1Cl)c1ccc2c(=O)n3c(nc2c1)CCC3 | -109*
CCCc1cc2c(=O)c(-c3ccc4c(c3)OCCO4)coc2cc1OC(=O)c1ccco1 | -287*
COc1ccc(C(=O)NCCc2c[nH]c3ccccc23)cc1 | -184*
COc1cc(/C(C)=N/NC(=O)CSc2nncn2C)ccc1OCc1ccccc1Cl | -83*
SMILES | aSyn 5UTR act
Oc1cccc(-c2nc3ccc4ccccc4c3c3c2CCC3)c1 | -137*
N#Cc1ccc(-c2ccc(OCC3CNC(=O)O3)cc2)cc1 (stereo not given) | -75*
Cc1cccnc1Nc1nc(-c2ccc(F)cc2)cs1 | -226*
Cc1ccc(Nc2nc(CSc3n[nH]c(N)n3)cs2)cc1 | -108*
Cc1ccc(C(=O)OCc2nc3ccccc3s2)o1 | -103*
O=C(COc1ccc2ccc(=O)oc2c1)c1ccccc1 | -102*
O=C(O)C(=O)/C(=C\c1ccccc1)c1ccc2ccccc2n1 | -90*
S=C(N/N=C/c1ccccc1Cl)Nc1ccccc1 | -106*
Cc1ccc2ccc3ccc(C)nc3c2n1 | 72
O=C(CN1CCCC1)Nc1ccc(NC(=O)Nc2ccccc2)cc1 | -194*
Cc1c(C(=O)Nc2nc3ccccc3[nH]2)oc2ccc(Br)cc12 | -158*
Cc1cc(C)c([N+](=O)[O-])cc1-c1ccc(/C=N/c2c(-c3ccco3)nc3ccccn23)o1 | -92*
O=C(Cc1ccccc1F)Nc1ccccc1-c1ccccc1 | -85*
CC1=NN(c2nc(-c3ccc(C)cc3)cs2)C(=O)C1N=Nc1ccc(C(N)=O)cc1 (stereo not given) | 86
